Hits are enriched below; roughly 2.5% of the tested compounds scored in any of these assays.
p53ts 39C kill – kills p53ts cells at the nonpermissive temperature | H1299-p53A138V viability at 39C, ATP luminescence, 24 h | Potency, µM (top dose mostly 46.1 µM), actives largely listed as cytotoxic | hit rate 1.5% among 130,000; further: nearly all actives have a fitted effect of over 55% in size
IkB signaling – suppresses IkB signaling in ABC-DLBCL reporter cells; hit rate 0.04% among 110,000; Potency, µM (doses to about 57.1 µM); ABC-DLBCL IkBa-CBG/CBR dual luciferase ratio, 4 h; response scale: scaled: untreated 0%, proteasome inhibitor 100%; active means well fitted curve in the direction sought with a large enough effect in the signal ratio, not every such curve was filed as active; inconclusive means small, poorly fitted or top-dose-only effect, or a change in a side signal; the % refers to the signal ratio;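 further: the direction sought is a rising ratio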
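In this assay, an IκBα–CBG68 fusion accumulates when IKK-driven degradation is blocked; native CBR normalizes for cell number. OCI-Ly3 cells were treated 4 h with compound and doxycycline, then green and red light read after Chroma-Glo addition.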
Caspase-1 inhib – caspase-1 (human) inhibition, allosteric or competitive; AID 900; Caspase-1 enzyme, Ac-WEHD-AFC fluorogenic rate; Potency, µM (doses to about 57.5 µM), usual class: inhibitors; hit rate 0.03% among 75,000
p53ts 32C kill – kills p53ts cells at the permissive temperature; H1299-p53A138V at 32C, ATP luminescence viability, 24 h; Potency, µM (series often up to 46.1 µM), hits mostly cytotoxic; hit rate 0.93% among 130,000; further: nearly all actives have a fitted effect of over 55% in size
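Cells: H1299 p53ts (A138V), 600/well, pre-incubated 16–30 h at 37C. Cpd up to 46 uM, 24 h, 32C. Readout: ATPlite luminescence, 20 min RT. Normalization: DMSO vs tamoxifen 100 uM. AC50 by Hill equation.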
Caspase-7 inhib – allosteric or competitive inhibitors of human caspase-7; hit rate 0.02% among 75,000; recombinant caspase-7, Ac-DEVD-AFC fluorescence rate; Potency, µM (series often up to 57.5 µM), actives largely listed as inhibitors; P55210; active means well fitted inhibition curve with a large enough effect in the main read-out, with a control signal flat, not every such curve was filed as active; inconclusive means small, poorly fitted or top-dose-only effect, or a change in a side signal
FLuc inh – inhibitors of firefly luciferase | P08659 | purified firefly luciferase, luminescence, 8 min | Potency, µM (highest dose often 57.1 µM), most hits filed as inhibitors | hit rate 2.2% among 72,000 | AID 411; further: nearly all actives have a fitted effect of over 40% in size
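Inhibition of light generation by firefly luciferase from ATP and luciferin was profiled with concentration-response curves per sample, ATP held at 10 uM within the enzyme's linear range. Plates were read by luminescence after an 8-minute ambient incubation.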
A number is an active result; – = inactive; ? = inconclusive; · = no result given; [ ] = dose if it differs, or a comment. Unless noted, the call rests on the fitted dose curve; in most records, active means well fitted curve in the direction sought with a large enough effect; inconclusive means small, poorly fitted or top-dose-only effect, or another doubt; inactive means no such curve, though single readings can be large; an effect the other way counts as inactive or inconclusive.

SMILES	p53ts 39C kill	IkB signaling	Caspase-1 inhib	p53ts 32C kill	Caspase-7 inhib	FLuc inh
CC(C)(C)c1cc(C=C(C#N)C#N)cc(C(C)(C)C)c1O	–	?	–	10µM	–	–
Cn1cc(CCC(=O)N2CCC3(CC2)OCCO3)c2ccccc21	–	–	–	–	–	–
Cc1c2ccncc2c(C)c2c1[nH]c1ccccc12	13µM	?	?	13µM	?	–
CS(=O)(=O)Nc1ccc(Cc2noc(-c3ccc4[nH]cc(CCN)c4c3)n2)cc1	–	–	–	–	–	–
NCCc1ccc(O)cc1	–	–	–	–	–	–
CN1CCN(C(=O)COc2ccc(-c3nc4ccccc4s3)cc2)CC1	0.79µM	–	–	1µM	–	0.79µM
Cn1c2ccccc2c2c(C(=O)N3CCC4(CC3)OCCO4)cn(C3CCCC3)c(=O)c21	–	–	–	–	–	–
C[C@@]12CC[C@H]3[C@H](CCC4=CC(=O)CC[C@H]43)[C@H]1CC[C@H]2OC1(O)C(=O)c2ccccc2C1=O	–[9.22 µM]	–[11.4 µM]	–[11.5 µM]	–[9.22 µM]	–[11.5 µM]	–[11.4 µM]
CC(=O)c1cccc(NC(=O)c2cc3c(s2)-c2c(C)cccc2OC3)c1	5µM	?	·	10µM	·	·
CCc1ccc(Nc2nc3c(S(=O)(=O)c4ccc(C)cc4)nnn3c3ccsc23)cc1	?	–	·	–	·	·
CCOc1ccc(Br)c(C2(O)CC(C)N(C)CC2C)c1 (stereo not drawn)	–	?	–	?	–	25µM
Nc1ccccc1C(=O)OCCOc1ccccc1	–	–	–	–	–	13µM
COc1ccc(OCC(=O)N2CCN(Cc3cc(=O)n4nc(-c5ccc(OC)cc5)sc4n3)CC2)cc1	–	–	·	–	·	·
c1ccc2c(c1)[nH]c1cnccc12	–	·	–	–	–	–
C[C@@H](Cc1ccccc1)NCCC(c1ccccc1)c1ccccc1	13µM	–	–	–	–	–
Cc1ccc(Cn2c(=O)n(CCCCC(=O)NCc3ccccc3Cl)c(=O)c3ccccc32)cc1	?	–	·	–	·	·
C[C@@H]1CC[C@@]2(OC1)O[C@H]1[C@@H](O)[C@H]3[C@@H]4CC[C@H]5C[C@@H](O[C@@H]6O[C@H](CO)[C@H](O[C@@H]7O[C@H](CO)[C@@H](O)[C@H](O[C@@H]8OC[C@@H](O)[C@H](O)[C@H]8O)[C@H]7O[C@@H]7O[C@H](CO)[C@@H](O)[C@H](O[C@@H]8O[C@H](CO)[C@@H](O)[C@H](O)[C@H]8O)[C@H]7O)[C@H](O)[C@H]6O)[C@H](O)C[C@]5(C)[C@H]4CC[C@]3(C)[C@H]1[C@@H]2C	13µM	?	–	–[1.84 µM]	–	·
COc1cc2c(cc1O)-c1c(O)c(OC)cc3c1[C@H](C2)N(C)CC3	–	–[11.4 µM]	32µM	?	–	–[11.4 µM]
CCCCN1C(=O)/C(=C/C=C/c2ccco2)C(=O)NC1=S	–	·	·	·	·	·
CC(=O)OC1C[C@@]2(C)C(c3ccoc3)C[C@H]3O[C@@]32[C@@]2(C)C(=O)C(O)=C3C(C)(C)C(=O)C=C[C@]3(C)C12 (stereo partly drawn)	?	·	–	1.6µM	–	·
c1ccc(N2CC3(CCNCC3)C2)nc1	–	–[11.4 µM]	–	–	–	–[11.4 µM]
COc1cccc(/C=C/c2nc3ccccc3c(=O)n2-c2ccc(Cl)cc2)c1OC	–	?	·	–	·	·
CC1=CC(=O)c2c(O)cccc2C1=O	10µM	·	?	6.3µM	?	·
NC1(C(=O)O)CCCC1	–	·	–	–	–	·
COc1cccc(NC(=O)c2ccc3c(=O)n4nc(Nc5ccccc5OC)sc4nc3c2)c1	?	?	·	–	·	·
SMILES	p53ts 39C kill	IkB signaling	Caspase-1 inhib	p53ts 32C kill	Caspase-7 inhib	FLuc inh
COc1cc2[nH]c(=O)n(CCCCCC(=O)N3CCN(c4cccc(C(F)(F)F)c4)CC3)c(=O)c2cc1OC	13µM	?	·	?	·	·
COc1cc2ccccc2c2cc([N+](=O)[O-])oc12	–[9.22 µM]	?	–[11.5 µM]	?	–[11.5 µM]	–[11.4 µM]
COc1cc(C=C(C#N)C#N)cc(O)c1O	–	–	–	–	–	–
O=Cc1ccco1	–	–	–	–[1.84 µM]	–	·
Cc1cc(NC(=O)COC(=O)c2c(C)nn(Cc3ccccc3)c2Cl)no1	–	–	–	–	–	–
CCCCOc1ccc(CN2C(=O)C(=O)c3cc(C)ccc32)cc1OC	10µM	–	·	–	·	·
O=C1C=CC(=O)c2c1ccc1c2ccc2ccccc21	–	?	–	10µM	–	–
Cc1ccc(Cl)cc1Nc1nn2c(=O)c3ccc(C(=O)NCc4cccs4)cc3nc2s1	16µM	–	·	13µM	·	·
COc1ccc(OC)c(C(c2c(O)c3ccccc3oc2=O)c2c(C)n(C)n(-c3ccccc3)c2=O)c1 (stereo not drawn)	–	?	·	–	·	·
NNC(=O)c1ccc(O)cc1	–	?	–	–	–	13µM
Cc1ccc(Cl)cc1N1CCN(C(=O)C2CCN(Cc3nc(-c4ccc(Cl)cc4)oc3C)CC2)CC1	13µM	?	·	–	·	·
O=c1[nH]c(=O)n(Cc2ccccc2)c(O)c1C=NCCCn1ccnc1	–	–	–	–	–	–
CCCOc1ccc2[nH]cc(C3=CCNCC3)c2n1	–	–	–	–	–	13µM
CSC([N-]/N=C/c1cccc(C)n1)=[S]=[Cu].CS[C@H]([S-])[N-]/N=C/c1cccc(C)n1	?	?	–[11.5 µM]	2µM	–[11.5 µM]	–[11.4 µM]
COC1=C(C)C(=O)c2c(c(COC(N)=O)c3n2C[C@@H]2[C@@H]3N2C)C1=O (stereo partly drawn)	?	3.2µM	–[11.5 µM]	?	–[11.5 µM]	–[11.4 µM]
CC[C@]1(O)CC(O[C@@H]2CC(N(C)C)C(O)C(C)O2)c2c(cc3c(c2O)C(=O)c2c(O)cccc2C3=O)C1C(=O)OC (stereo partly drawn)	?	·	–	–	–	·
COC(=O)C[C@]1(C(=O)OC)CN(C#N)N(c2ccc(Cl)cc2)C12c1ccccc1-c1ccccc12	?	·	·	6.3µM	·	·
O=c1[nH]c2c(c(=O)n1C1CCCCC1)CCC2	·	–	–	·	–	–
c1ccc2c(CCNCc3ccc4c(c3)OCO4)c[nH]c2c1	?	–	–	–	–	–
CN(C)C(=S)SSC(=S)N(C)C	–	6.3µM	–	–[1.84 µM]	–	·
Cc1cc(N2CCOCC2)nc2ccc(NC(=O)CCC(=O)N3CCC4(CC3)OCCO4)cc12	–	–	–	–	–	13µM
C[N+]1(C)CCO[C@](O)(c2ccc(-c3ccc([C@]4(O)C[N+](C)(C)CCO4)cc3)cc2)C1	–	–	–	–	–	–
O=C(O)c1nn(Cc2ccc(Cl)cc2Cl)c2ccccc12	–	–	–	–	–	–
CC[C@@]1(O)CC(O)c2c(cc3c(c2O)C(=O)c2c(O)ccc(O)c2C3=O)C1C(=O)OC (stereo partly drawn)	13µM	·	–	?	–	·
Cc1ccc(C2(O)CC(C)N(C)CC2C)cc1 (stereo not drawn)	–	–	–	–	–	–
Cc1onc(-c2ccccc2Cl)c1C(=O)OCC(=O)c1ccc2c(c1)OCCO2	–	–	–	–	–	16µM

Source: PubChem
